Experiment [1] has as its target T1, Aspartate--tRNA(Asp/Asn) ligase (Mycobacterium tuberculosis (strain ATCC 25618 / H37Rv)) (UniProt P9WFW3). Note: in the data most compounds retested in dose-response had high values.
T1 sequence (whole entry): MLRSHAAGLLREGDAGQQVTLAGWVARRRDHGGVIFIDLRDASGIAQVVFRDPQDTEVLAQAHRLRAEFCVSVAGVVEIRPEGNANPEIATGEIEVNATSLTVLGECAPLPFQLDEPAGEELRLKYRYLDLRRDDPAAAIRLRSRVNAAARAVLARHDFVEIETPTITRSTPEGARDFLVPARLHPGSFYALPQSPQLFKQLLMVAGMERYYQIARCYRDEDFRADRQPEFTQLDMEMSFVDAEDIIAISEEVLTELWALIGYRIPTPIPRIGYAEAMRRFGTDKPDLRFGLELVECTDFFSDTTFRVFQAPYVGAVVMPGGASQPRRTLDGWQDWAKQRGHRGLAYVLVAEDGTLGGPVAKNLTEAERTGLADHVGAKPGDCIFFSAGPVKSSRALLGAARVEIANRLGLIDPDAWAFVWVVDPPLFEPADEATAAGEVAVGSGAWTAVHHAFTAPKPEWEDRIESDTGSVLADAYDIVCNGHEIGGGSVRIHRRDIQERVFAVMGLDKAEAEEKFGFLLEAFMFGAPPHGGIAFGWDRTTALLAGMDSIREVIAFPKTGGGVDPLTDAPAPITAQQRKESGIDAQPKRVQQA
Description: Assay for Asp RNA synthetase-1 from Mycobacterium tuberculosis. Format: functional. The settings on record: 30 µM. Also noted: scale not given: direction of the effect not stated beside the values.

Experiment [2] has as its target Shiga toxin 2 (Escherichia coli O157:H7) (UniProt P09385+P09386). Description: E. coli 0.157:H7 Shiga Toxin SOP - stx2 screening assay. The settings on record: 30 µM. On the set-up: scale not given: direction of the effect not stated beside the values. Format: functional.

For `CC(C)N1CC(C(=O)NCCOc2ccc3c(c2)OCO3)CC1=O` (centres undefined), the Percent Effect is -3.6% in experiment [1] and 13.8% in experiment [2].

For `Cc1cc(N2CCCC2c2cnccn2)ncn1` (centres undefined), the Percent Effect was determined as 0.908% in experiment [1] and 9.94% in experiment [2].

Turning to `CCn1cc(N)c(C(=O)NCc2cnn(C)c2)n1`, the Percent Effect is -1.99% in experiment [1] and -25.8% in experiment [2].

As to `Cc1ccc(OCC(=O)NS(=O)(=O)c2c(C)noc2C)cc1C`, the values for the Percent Effect in experiment [1] and in experiment [2] were -4.32% and -54.6%, respectively.

As to `CN(Cc1cn2ccccc2c1C#N)C1CCCN(c2cccnn2)C1` (centres undefined), the Percent Effect is 0.694% in experiment [1] and -75.3% in experiment [2].

Take `CCC1CN(CC(=O)Nc2sccc2C#N)CCO1` (centres undefined): the Percent Effect is -2.46% in experiment [1] and 32.6% in experiment [2].

As to `CCN(Cc1cccc2c1OCO2)C(=O)NC1CC1`, the Percent Effect in experiment [1] was -0.162%; in experiment [2], -11%.

As for `O=C(Nc1ccccc1)C1=CC2(CCNCC2)c2ccccc21`, the figures for the Percent Effect in experiment [1] and in experiment [2] were 1.3% and -14.6%, respectively.

As for `CN(C)C(=O)C1CN(Cc2cscn2)CCN(S(C)(=O)=O)C1` (centres undefined), the Percent Effect in experiment [1] was 0.521%; in experiment [2], -12.3%.

Regarding `CN1CCCn2c(nc(CNC(=O)c3ccsc3)cc2=O)C1`, the Percent Effect in experiment [1] is 4.62%; in experiment [2], -9.45%.

Consider `Cc1ccc(CN2CCC(c3nnc(CN4CCCCC4)n3C)CC2)o1`, for which the Percent Effect in experiment [1] is -1.53%; in experiment [2] it was -7.9%.

`O=C(c1ccc(C2CCCO2)s1)N1CCN(c2ccccc2F)CC1` (centres undefined): the figures for the Percent Effect in experiment [1] and in experiment [2] were 1.1% and -30.2%, respectively.

In the case of `O=C(CCCNC(=O)C1CC1)Nc1cnn(-c2ccccc2Cl)c1`, the results for the Percent Effect in experiment [1] and in experiment [2] were -4.78% and -29.3%, respectively.

Take `CNS(=O)(=O)c1ccc(C(=O)NC2CCc3nc(C)cn3C2)o1` (centres undefined): the Percent Effect is -6.5% in experiment [1] and 17.4% in experiment [2].

As to `CN(C)c1ccc(C(=O)NCC2(c3ccccc3)CCOCC2)cc1`, the Percent Effect in experiment [1] was 1.31%; in experiment [2], -24.7%.

Regarding `COc1cc(C)c(C(C)NC(=O)Nc2nnc(C)s2)cc1OC` (centres undefined), the figures for the Percent Effect in experiment [1] and in experiment [2] were -7.26% and 9.98%, respectively.

With `O=C(c1cnccn1)N1C[C@@H]2CC[C@H](C1)N(C(=O)Cc1ccsc1)C2`, the Percent Effect is -3.45% in experiment [1] and -38.6% in experiment [2].

For `CCC(O)CN1CCN(C(=O)c2ccnc(N(C)C)c2)CC1` (centres undefined), the Percent Effect in experiment [1] was -4.29%; in experiment [2], -17.1%.

As to `Cn1cccc1C(=O)N1CCCN(CCCc2ccccc2)CC1`, the Percent Effect in experiment [1] was 0.0912%; in experiment [2] it was -20.8%.

Regarding `O=C(CCOCc1ccccc1)N1CCCC1c1noc(C2CC2)n1` (centres undefined), the Percent Effect in experiment [1] is 14.9%; in experiment [2], 22.2%.

As for `CN(Cc1cnn(C)c1)C(=O)NC1CCS(=O)(=O)C1` (centres undefined), the results for the Percent Effect in experiment [1] and in experiment [2] were -2.67% and 14.6%, respectively.

For `COc1ccc(CN2C[C@@H](OCc3ccccn3)[C@H]3COC[C@H]32)cc1`, the Percent Effect in experiment [1] is 3.47%; in experiment [2], 12.7%.

On to `O=C(CCN1CCOC(Cn2cccn2)C1)NC1CCCC1` (centres undefined), for which the results for the Percent Effect in experiment [1] and in experiment [2] were -1.67% and -51.9%, respectively.

Regarding `COc1ccc(C2CCCCCN2S(=O)(=O)N(C)C)cc1` (centres undefined), the Percent Effect in experiment [1] is -8.89%; in experiment [2], -9.69%.

For the molecule `O=C(CCc1cscn1)NS(=O)(=O)c1ccc2c(c1)CCC2`, the Percent Effect in experiment [1] is -2.03%; in experiment [2], -1.33%.

Take `CCc1nc(CN2CCCC(NCc3nc4cccnc4[nH]3)C2)no1` (centres undefined): the Percent Effect in experiment [1] was -3%; in experiment [2], -27.7%.

In the case of `CC[C@@H]1N(Cc2ccsc2)CCC[C@]12CCC(=O)N2C`, the Percent Effect in experiment [1] was -1.82%; in experiment [2], 5.09%.
